A number with no mark means an inactive call. For some of these results: Potency and affinity values are given separately. Activity calls are given as the source filed them. Unless noted, the rule behind the calls is not given here.

Experiment [1] in a line: antimalarial activity against Dd2 strain (AID 2302;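 active = growth inhibition above 50% at the single 2 µM test dose, taken to imply half-maximal potency below 2 µM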;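 note: 0% = DMSO untreated growth and 100% = chloroquine plus artemisinin killed control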). The conditions noted are these: P. falciparum Dd2 in RBCs, LDH growth readout, 72 h; at 2 µM; active compounds read high.
Experiment [2] in a line: HepG2 cytotoxicity, primary screen, cytotoxicity control for P. falciparum antimalarial project, cell-based, ATP luminescence (AID 2303;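 active = inhibition above 50%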;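 note: 0% = DMSO wells and 100% = digitonin-killed cells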). The settings on record: HepG2 viability, 24-48 h, at 10 µM, active compounds read high.
Experiment [3] deals with L-lactate dehydrogenase (Plasmodium falciparum (isolate CDC / Honduras)) (UniProt Q27743). Nature of the experiment: PfLDH activity inhibition – cell lysate, 3D7 strain, counter-screen for P. falciparum growth inhibition project (AID 2304).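 Note: 0% = vehicle and 100% = reference inhibitor.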 The settings on record: P. falciparum 3D7 crude extract, LDH APAD/NBT absorbance; at 2 µM; active compounds read high. (In general: Counterscreens check selectivity or assay interference.)
L-lactate dehydrogenase (Plasmodium falciparum (isolate CDC / Honduras)), sequence (Q27743 whole entry, looked up): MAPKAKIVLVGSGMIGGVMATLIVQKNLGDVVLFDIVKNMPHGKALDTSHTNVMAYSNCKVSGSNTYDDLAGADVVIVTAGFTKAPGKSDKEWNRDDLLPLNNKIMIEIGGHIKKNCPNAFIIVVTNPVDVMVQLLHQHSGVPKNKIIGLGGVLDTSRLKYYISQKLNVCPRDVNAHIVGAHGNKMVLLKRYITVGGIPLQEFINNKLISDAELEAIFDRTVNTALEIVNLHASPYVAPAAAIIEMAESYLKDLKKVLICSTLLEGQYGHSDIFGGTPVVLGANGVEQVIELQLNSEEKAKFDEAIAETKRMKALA

A short description of experiment [4]: inhibition of 3D7 malaria parasite growth – strain 3D7 (AID 2306).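 Note: 0% = DMSO wells and 100% = chloroquine plus artemisinin control wells.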 The settings on record: P. falciparum 3D7 erythrocytic growth, LDH absorbance, 72 h; at 2 µM; active compounds read high.
Experiment [5] has as its target Calcium-dependent protein kinase 1 (Plasmodium falciparum (isolate 3D7)) (UniProt P62344). In words: PfCDPK1 kinase inhibitors, biochemical, TCAMS library (AID 1159585; cut-off not given, nearly all actives have IC50 up to about 0.98 µM;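 note: inhibitors leave more ATP so luminescence rises with inhibition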). The conditions noted are these: recombinant PfCDPK1, Kinase-Glo ATP depletion luminescence.
In experiment [6] the target is Plasmodium falciparum protein kinase 6 (PK6, PF3D7_1337100) (UniProt Q8IDW1). Nature of the experiment: PfPK6 kinase inhibitors, biochemical, TCAMS library (AID 1159586). The conditions noted are these: recombinant PfPK6, Kinase-Glo ATP depletion luminescence. Background: Kinase-Glo measures the ATP left after a reaction by luminescence.
Plasmodium falciparum protein kinase 6 (PK6, PF3D7_1337100), sequence (Q8IDW1 1-305): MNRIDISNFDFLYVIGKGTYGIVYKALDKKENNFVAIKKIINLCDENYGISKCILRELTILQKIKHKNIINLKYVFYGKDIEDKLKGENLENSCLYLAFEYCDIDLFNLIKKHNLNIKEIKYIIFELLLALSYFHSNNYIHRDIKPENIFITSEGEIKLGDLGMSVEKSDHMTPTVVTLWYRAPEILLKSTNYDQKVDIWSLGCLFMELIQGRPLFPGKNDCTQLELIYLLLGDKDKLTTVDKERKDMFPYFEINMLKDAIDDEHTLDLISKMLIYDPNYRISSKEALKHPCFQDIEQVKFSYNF
In experiment [7] the target is Protein kinase 7 (PK7), Plasmodium falciparum 3D7 (PF3D7_0213400) (UniProt Q7YTF7). Nature of the experiment: inhibition of Plasmodium PK7 catalytic activity – biochemical, TCAMS antimalarial set, Kinase-Glo luminescence (AID 1159587). The conditions noted are these: recombinant PfPK7, Kinase-Glo ATP depletion luminescence.
Protein kinase 7 (PK7), Plasmodium falciparum 3D7 (PF3D7_0213400), sequence (Q7YTF7 1-343): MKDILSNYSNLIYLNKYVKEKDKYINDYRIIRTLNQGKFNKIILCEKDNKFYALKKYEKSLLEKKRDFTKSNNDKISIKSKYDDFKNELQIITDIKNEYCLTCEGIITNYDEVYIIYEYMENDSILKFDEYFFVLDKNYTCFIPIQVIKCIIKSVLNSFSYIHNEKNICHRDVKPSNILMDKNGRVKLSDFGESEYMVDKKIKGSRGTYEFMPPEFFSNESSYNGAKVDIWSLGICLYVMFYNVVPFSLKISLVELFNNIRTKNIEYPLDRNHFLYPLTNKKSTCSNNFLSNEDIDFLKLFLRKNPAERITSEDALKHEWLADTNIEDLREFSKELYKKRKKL
The target of experiment [8] is Calcium-dependent protein kinase 4 (Plasmodium falciparum (isolate 3D7)) (UniProt Q8IBS5). Nature of the experiment: PfCDPK4 kinase inhibitors, biochemical, TCAMS library (AID 1159588; cut-off not given, nearly all actives have IC50 up to about 0.91 µM). The conditions noted are these: recombinant PfCDPK4, Kinase-Glo ATP depletion luminescence.
Calcium-dependent protein kinase 4 (Plasmodium falciparum (isolate 3D7)), sequence (Q8IBS5 whole entry, looked up): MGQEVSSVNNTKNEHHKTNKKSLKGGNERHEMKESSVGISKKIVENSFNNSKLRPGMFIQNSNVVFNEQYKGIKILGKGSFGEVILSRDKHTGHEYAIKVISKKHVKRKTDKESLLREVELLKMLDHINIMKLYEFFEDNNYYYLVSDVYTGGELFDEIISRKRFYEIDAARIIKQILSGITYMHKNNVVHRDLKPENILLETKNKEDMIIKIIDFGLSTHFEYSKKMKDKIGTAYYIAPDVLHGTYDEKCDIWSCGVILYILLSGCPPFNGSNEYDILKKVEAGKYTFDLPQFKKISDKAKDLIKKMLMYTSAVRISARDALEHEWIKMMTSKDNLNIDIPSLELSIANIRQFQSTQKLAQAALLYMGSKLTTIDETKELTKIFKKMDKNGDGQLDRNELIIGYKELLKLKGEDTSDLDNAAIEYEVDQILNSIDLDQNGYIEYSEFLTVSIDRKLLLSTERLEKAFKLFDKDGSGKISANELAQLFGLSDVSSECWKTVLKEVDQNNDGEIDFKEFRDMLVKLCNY

Calcium-dependent protein kinase 1 (Plasmodium falciparum (isolate 3D7)), sequence (P62344 whole entry, looked up): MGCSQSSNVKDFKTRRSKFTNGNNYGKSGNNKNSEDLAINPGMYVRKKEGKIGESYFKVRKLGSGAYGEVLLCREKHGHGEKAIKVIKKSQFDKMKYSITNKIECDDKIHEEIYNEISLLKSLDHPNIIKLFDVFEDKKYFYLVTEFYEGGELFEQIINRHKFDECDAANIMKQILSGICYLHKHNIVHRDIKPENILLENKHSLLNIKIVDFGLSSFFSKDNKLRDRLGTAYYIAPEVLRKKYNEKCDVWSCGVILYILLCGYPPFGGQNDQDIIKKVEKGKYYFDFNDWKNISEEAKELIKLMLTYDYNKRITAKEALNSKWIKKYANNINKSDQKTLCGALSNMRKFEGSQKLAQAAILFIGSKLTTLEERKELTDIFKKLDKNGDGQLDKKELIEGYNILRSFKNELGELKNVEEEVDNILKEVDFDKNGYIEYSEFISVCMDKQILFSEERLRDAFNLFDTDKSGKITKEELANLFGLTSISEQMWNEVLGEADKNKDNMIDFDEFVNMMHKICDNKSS

As usually defined, the inhibition is the drop in the measured response relative to a control, in per cent. Consider `NC(N)=Nc1nc(-c2ccc(N=C(N)N3CCC[C@H]3CN3CCCC3)cc2)cs1`, for which the growth inhibition in experiment [1] is 66% (active); in experiment [4] it was 82% (active). The values for the inhibition in experiment [2] and in experiment [3] were 6% and 1%, respectively. Further, the result in experiment [5], in experiment [6], in experiment [7] and in experiment [8] was inactive.

As to `COc1cc(Cc2c(C)nc3nc(N)nc(N)c3c2C)c(Br)c(OC)c1OC`, the growth inhibition in experiment [1] was -2%; in experiment [4], 93% (active). Moreover, the figures for the inhibition in experiment [2] and in experiment [3] were 44% and 0%, respectively. The outcome in experiment [5], in experiment [6], in experiment [7] and in experiment [8] was inactive.

In the case of `c1ccc(CNCc2cccc(-c3ccc(-c4nc5ccccc5[nH]4)s3)c2)cc1`, the growth inhibition in experiment [1] was 63% (active); in experiment [4] it was 95% (active). The inhibition is 8% in experiment [2] and 3% in experiment [3]. The outcome in experiment [5], in experiment [6], in experiment [7] and in experiment [8] was inactive.

In the case of `COc1ccc(F)cc1-c1ccc(C(=O)N2CCCN(c3ccc(C#N)cn3)CC2)cc1`, the growth inhibition in experiment [1] is 100% (active); in experiment [4], 99% (active). Further, the values for the inhibition in experiment [2] and in experiment [3] were 9% and -2%, respectively. Also, the outcome in experiment [5], in experiment [6], in experiment [7] and in experiment [8] was inactive.

On to `COc1ccc(NC(=O)[C@H](Cc2ccccc2)Nc2cc(C)nc(NCC3CCCCC3)n2)cc1`, for which the results for the growth inhibition in experiment [1] and in experiment [4] were 83% (active) and 100% (active), respectively. Besides, the inhibition is 9% in experiment [2] and 1% in experiment [3]. Moreover, the result in experiment [5], in experiment [6], in experiment [7] and in experiment [8] was inactive.

With `CC(C)(C)CC(=O)Nc1ccc(Nc2cc(-c3ccncc3)cc3ncc(C(N)=O)cc23)cc1`, the values for the growth inhibition in experiment [1] and in experiment [4] were 85% (active) and 97% (active), respectively. Besides, the values for the inhibition in experiment [2] and in experiment [3] were 5% and 7%, respectively. The outcome in experiment [5], in experiment [6], in experiment [7] and in experiment [8] was inactive.

For the compound `O=C(Nc1ccc(OC2CCN(Cc3ccc(F)cc3)CC2)c(Cl)c1)c1ccco1`, the growth inhibition in experiment [1] and in experiment [4] was 95% (active) each time. Besides, the inhibition in experiment [2] was 2%; in experiment [3], -4%. In addition, the outcome in experiment [5], in experiment [6], in experiment [7] and in experiment [8] was inactive.

As to `O=C(NCc1cccs1)[C@H](Cc1ccccc1)Nc1ccnc(NCC2CCCCC2)n1`, the growth inhibition in experiment [1] was 67% (active); in experiment [4], 83% (active). Besides, the inhibition was 5% in experiment [2] and -2% in experiment [3]. The result in experiment [5], in experiment [6], in experiment [7] and in experiment [8] was inactive.

Turning to `CCN(CC)CCN(Cc1ccc(-c2ccc(C(F)(F)F)cc2)cc1)C(=O)CN1C(CCc2cccc(F)c2F)=NS(=O)(=O)c2ccccc21`, the results for the growth inhibition in experiment [1] and in experiment [4] were 49% and 101% (active), respectively. Moreover, the inhibition in experiment [2] is 36%; in experiment [3] it was -1%. The outcome in experiment [5], in experiment [6], in experiment [7] and in experiment [8] was inactive.

With `CCCN(CCC)C(=O)c1cc(C(=O)N[C@@H](Cc2ccccc2)[C@H](O)CNC(C)(C)c2cccc(OC)c2)cc(N2CCCCS2(=O)=O)c1`, the growth inhibition in experiment [1] is 74% (active); in experiment [4], 99% (active). Also, the inhibition in experiment [2] is 16%; in experiment [3] it was -3%. Also, the outcome in experiment [5], in experiment [6], in experiment [7] and in experiment [8] was inactive.

Consider `COc1ccc2c(NN=Cc3ccc(OC)c4ccccc34)cc(C)nc2c1`, for which the growth inhibition in experiment [1] is 99% (active); in experiment [4], 101% (active). The inhibition is 3% in experiment [2] and -4% in experiment [3]. In addition, the outcome in experiment [5], in experiment [6], in experiment [7] and in experiment [8] was inactive.

Regarding `CCCCCCN1CCCN(Cc2ccc(C(=O)Nc3ccc(F)c(F)c3)cc2)CC1`, the growth inhibition in experiment [1] was 48%; in experiment [4], 84% (active). The inhibition was 50% (active) in experiment [2] and -8% in experiment [3]. Besides, the result in experiment [5], in experiment [6], in experiment [7] and in experiment [8] was inactive.

As for `Cc1[nH]c(C)c(-c2ccc(-c3ccc(C(F)F)cc3)nc2)c(=O)c1Cl`, the growth inhibition in experiment [1] was 96% (active); in experiment [4] it was 97% (active). Also, the inhibition in experiment [2] was 0%; in experiment [3] it was -2%. In addition, the outcome in experiment [5], in experiment [6], in experiment [7] and in experiment [8] was inactive.

As for `CCc1ccc(NC(=O)c2ccc(CN3CCCN(Cc4ccc(C)s4)CC3)cc2)cc1`, the growth inhibition in experiment [1] is -2%; in experiment [4] it was 87% (active). In addition, the inhibition was 48% in experiment [2] and -2% in experiment [3]. Also, the result in experiment [5], in experiment [6], in experiment [7] and in experiment [8] was inactive.

As for `CC(Cc1ccc(OCCN2CCN(c3ccc(Cl)cc3)CC2)cc1)NCC(O)c1cccc(C(F)(F)F)c1` (stereo not given), the growth inhibition in experiment [1] was 96% (active); in experiment [4] it was 99% (active). Moreover, the inhibition is 97% (active) in experiment [2] and 1% in experiment [3]. Further, the result in experiment [5], in experiment [6], in experiment [7] and in experiment [8] was inactive.

As to `CN1CC[C@@H](Oc2cc(Nc3nc(-c4ccc(C#N)cc4)cs3)ccc2Cl)C1`, the growth inhibition is 24% in experiment [1] and 99% (active) in experiment [4]. The inhibition is 12% in experiment [2] and -1% in experiment [3]. Also, the outcome in experiment [5], in experiment [6], in experiment [7] and in experiment [8] was inactive.

Consider `CCN(CCCN1CCCCC1)c1cc(C)nc(Nc2ccc(C)c(Cl)c2)n1`, for which the growth inhibition in experiment [1] is 100% (active); in experiment [4] it was 101% (active). For the same compound, the results for the inhibition in experiment [2] and in experiment [3] were 32% and -7%, respectively. The result in experiment [5], in experiment [6], in experiment [7] and in experiment [8] was inactive.

Take `CCN(CC)CCN(Cc1ccc(-c2ccc(C(F)(F)F)cc2)cc1)C(=O)Cn1c(CCc2ccccc2F)nc(=O)c2ccccc21`: the growth inhibition in experiment [1] is 54% (active); in experiment [4], 95% (active). The inhibition in experiment [2] is 39%; in experiment [3], -1%. Further, the outcome in experiment [5], in experiment [6], in experiment [7] and in experiment [8] was inactive.

`COc1ccc2nccc([C@@H](O)CN3CCC(NCC(=O)Nc4cc(F)cc(F)c4)CC3)c2n1`: the figures for the growth inhibition in experiment [1] and in experiment [4] were 28% and 89% (active), respectively. Further, the inhibition in experiment [2] was 18%; in experiment [3], -8%. In addition, the outcome in experiment [5], in experiment [6], in experiment [7] and in experiment [8] was inactive.

Turning to `O=S(=O)(NCCN1CCCC1)c1ccc(-c2ccc(CNCc3ccsc3)cc2)cc1F`, the growth inhibition in experiment [1] was 40%; in experiment [4] it was 96% (active). Moreover, the results for the inhibition in experiment [2] and in experiment [3] were 27% and 0%, respectively. The outcome in experiment [5], in experiment [6], in experiment [7] and in experiment [8] was inactive.

The values are drawn from PubChem BioAssay.
